“And” between values parts separate entries of the source, which are not always exact repeats. Equal entries are not always repeated. About 27,000 (9.3%) of roughly 290,000 compounds were called active. Cut-off read from the data, not from the text of the source: active = inhibition mostly above about 28% (no sharp cut-off); inactive = mostly below about 43%. Many of the other results were omitted from the sample, so actives are more common in it than they were.
assay: A qHTS for Small Molecule Inhibitors of Shiga Toxin; conditions: Vero cells, Shiga toxin protein synthesis inhibition reporter; at 38.7 µM, stronger effect = higher value; note: 0% is about no effect

SMILES | inhibition
CN1CCN(Cc2ccc(OC(F)(F)F)cc2)CC1 | -16.1% (inactive)
CC(C)C(=O)Nc1ccc2c(c1)oc1ccccc12 | 105% (active)
O=C(c1ccc2nc(N3CCOCC3)sc2c1)N1CCN(c2ccc(Cl)cc2)CC1 | -6.87% (inactive)
CCCCC(CCC(=O)Nc1ccc(C(=O)OCC)cc1)C(=O)O (stereo unspecified) | -3.77% (inactive)
CCc1ccc(C(=O)COC(=O)c2ccco2)cc1 | 56.1% (active)
CCOC(=O)N1CCN(S(=O)(=O)c2ccc(Br)cc2)CC1 | 9.83% (inactive)
CC1C(=O)N(Cc2ccccc2)c2ccccc2N1C(=O)c1ccccc1 (stereo unspecified) | 2.9% (inactive)
Cc1ccc(S(=O)(=O)N(NC2=NS(=O)(=O)c3ccccc32)C(=O)c2ccccc2)cc1 | -6.05% (inactive)
COc1c(O)cc2oc(-c3ccc(O)c(O)c3)cc(=O)c2c1O | 69.1% (active) and 69% (active)
CC1=C(C(=O)Nc2ccccc2)SCCO1 | 52.1% (active)
O=C(CSc1nnc(-c2ccco2)n1Cc1ccccc1)NC(=O)NCc1ccco1 | 10.4% (inactive)
CCc1ccc(-c2cc(C(=O)NCc3ccco3)c3ccccc3n2)s1 | 41.4% (inactive)
CC(C)CNC(=O)CC(NCC(C)C)C(=O)O (stereo unspecified) | -15% (inactive)
CCCCCCN=C(CC)c1c(O)n(CCCC)c(=O)[nH]c1=O | -8.53% (inactive)
Cc1ccc(C(=O)OCc2nc(N)nc(Nc3ccccc3C)n2)cc1 | -11.7% (inactive)
Cc1ccc(-c2noc(CSc3nnc(-c4ccncc4)n3-c3ccc(F)cc3)n2)cc1 | -6.83% (inactive)
O=C(NC1CCCCCCC1)c1cccs1 | 88.4% (active)
C=CCn1c(=O)c(C(=O)NCc2ccc3c(c2)OCO3)c(O)c2ccccc21 | -10.5% (inactive)
COc1ccccc1NC(=O)c1cc(N2C(=O)C3C4CCC(C4)C3C2=O)ccc1Cl (stereo unspecified) | -3.33% (inactive)
COc1ccc(-c2csc3nc(-c4ccccc4F)oc(=O)c23)cc1OC | 1.32% (inactive)
COc1ccc(C(=O)NC2CC(C)(C)Cc3c2cnn3-c2ccccc2)c(OC)c1 (stereo unspecified) | -3.27% (inactive)
CC(Nc1nc(C(F)(F)F)nc2ccccc12)c1cccs1 (stereo unspecified) | 29.3% (inactive)
COc1ccc(C(=O)NNC(=O)c2cnccn2)cc1[N+](=O)[O-] | -6.53% (inactive)
CN(CCNC(=O)c1cc2c(-c3ccccc3F)nn(C)c2s1)C1CCCCC1 | -4.2% (inactive)
O=C(CCc1ccc(S(=O)(=O)NC2CCCCC2)cc1)NCc1ccccc1 | -10% (inactive)
Cc1cc(C)cc(NS(=O)(=O)Cc2ccccc2)c1 | 40.6% (inactive)
